Here are results for 5 compounds from PubChem BioAssay.

Experiment [1] can be described thus: yeast TOR pathway RPL19A-GFP modulators, primary screen, cell-based, S. cerevisiae, multiplex flow cytometry (AID 1862; in the data active = percent of DMSO control GFP below about 86%;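 note: lower values mimic rapamycin by blocking the RPL19A rise seen in DMSO cells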). The note with it: S. cerevisiae RPL19A-GFP strain, flow cytometry fluorescence, 3 h; at 10 µM; stronger effect = lower value. A general note: Flow cytometry measures light scatter and fluorescence of single cells or particles in a stream.
Experiment [2] can be described thus: modulators of MEP2-GFP levels in yeast, primary screen, S. cerevisiae, multiplex flow cytometry (AID 1867;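 active = GFP response, as percent of the DMSO control, above the screen-wide mean plus 3 SD, about 139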;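 note: median GFP channel fluorescence of barcode-gated MEP2-GFP cells measured by flow cytometry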). The settings on record: S. cerevisiae MEP2-GFP strain, 3 h, at 10 µM, stronger effect = higher value, 100% means same as DMSO wells.
Experiment [3] in a line: modulators of CIT2-GFP expression in yeast, primary screen, S. cerevisiae, GFP fusion, multiplex flow cytometry (AID 1870;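 active = percent response above a set limit, the screen-wide mean plus 3 SD, cut at about 130% in these data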;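 note: barcoded CIT2-GFP strain pooled with four other GFP strains with rapamycin as positive control; median GFP fluorescence per well over plate mean of DMSO wells so 100% = DMSO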). The note with it: 3 h, at 10 µM, stronger effect = higher value.
Experiment [4] in a line: modulators of LAP4-GFP expression in yeast, primary screen, S. cerevisiae, multiplex flow cytometry (AID 1873;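 active = GFP signal, as percent of the solvent control, above the screen mean plus 3 SD, about 149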). The note with it: 3 h, at 10 µM, stronger effect = higher value.
A short description of experiment [5]: modulators of AGP1-GFP expression in yeast TOR pathway, primary screen, cell-based, multiplex flow cytometry, S. cerevisiae (AID 1887;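 active = GFP signal above the screen-wide mean plus 3 SD, that is over about 124.5% of the solvent control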;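 note: AGP1-GFP fusion strain of S. cerevisiae within a five-strain barcoded multiplex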). The settings on record: 3 h, at 10 µM, stronger effect = higher value.
A short description of experiment [6]: inhibitors of CD8+ T cell-vesicle binding, pilot screen, LFA-1/ICAM-1 modulator project, MLPCN validation set, flow cytometry (AID 2523;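 active = response below a set limit, under 55% cells CD8-positive and vesicle-bound, and CD8 cells' 90th-percentile brightness under 279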;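 for vesicle binding response: mean PE anti-B7-1 fluorescence of CD8+ cells relative to row control; 100% = QL9-loaded vesicles with DMSO vehicle in the same plate row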). The note with it: 2C mouse CD8+ T cells, at 7 µM, stronger effect = lower value; double positive events: measured here: CD8+/vesicle+ event percentage.
Experiment [7] deals with Integrin beta-1 (Homo sapiens) + Integrin alpha-4 (Homo sapiens) (UniProt P13612+P05556). The experiment is described as follows: inhibition of HUTS-21 binding to VLA-4, pilot screen, VLA-4 allosteric modulator project, U937 cells, HUTS-21 mAb, flow cytometry, validation set (AID 2674;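 active = inhibition above 50%, about 3 SD of the validation set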;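 note: antibody binding induced by the VLA-4 ligand LDV present at three times its Kd; 0% = LDV ligand with antibody and no compound and 100% = antibody without LDV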). The settings on record: HUTS-21 LIBS mAb binding, at 6.7 µM, stronger effect = higher value, binding induced by LDV ligand.

Experiment [8] in a line: superoxide lowering in aged yeast cells, pilot screen, validation compound set (AID 2706;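 active = superoxide response below 65% of plate, a cut near 3 SD across the whole screen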;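 note: yeast exposed to compound for one week at 30 degrees C before staining; 100% = mean of all compound wells on the same plate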). The settings on record: S. cerevisiae aging, superoxide DHE fluorescence; at 10 µM; stronger effect = lower value.
Experiment [9] has as its target Beta-adrenergic receptor kinase 1 (Homo sapiens) (UniProt P25098). The experiment is described as follows: GRK2 binders displacing RNA aptamer, biochemical, validation, human GRK2, bead flow cytometry (AID 488806;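 active = aptamer binding inhibition above 30%, about 3 SD of noise from non-fluorescent compounds; inactive = inhibition at or below 30%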). The settings on record: bead-bound GRK2, FAM-aptamer displacement, at 10 µM, stronger effect = higher value.
In experiment [10] the target is Beta-2 adrenergic receptor (Homo sapiens) (UniProt P07550). As to the kind of experiment: beta2AR agonists driving receptor internalization, pilot screen, cell-based, FAP fluorogen, flow cytometry, validation set (AID 504459;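 active = percent response above 42, roughly 3 SD of non-fluorescent test compounds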;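 note: agonist-driven loss of surface beta2AR via internalization measured by FAP dye flow cytometry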). The settings on record: Am2.2-beta2AR cells, FAP surface receptor flow cytometry; at 10 µM; stronger effect = higher value.
Experiment [11] has as its target AP-2 complex subunit beta (Homo sapiens) (UniProt P63010). The experiment is described as follows: inhibitors of arrestin peptide binding to AP2, pilot screen, biochemical, validation set, GST-AP2 beads, flow cytometry (AID 504541;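 active = inhibition above 54%, about 3 SD of non-fluorescent compounds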;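 note: AP2 carries R879A mutation and is captured from E. coli lysate; bead-bound FITC arrestin peptide fluorescence measuring arrestin peptide binding to AP2; 0% = DMSO wells and 100% = excess unlabeled arrestin peptide control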). The note with it: FITC arrestin peptide, at 10 µM, stronger effect = higher value, AP2 beta2 appendage fragment, R879A mutant.
Experiment [12] is described as follows: yeast V-ATPase proton transport modulators, S. cerevisiae, pHLuorin, HTS validation (AID 504600; in the data active = response above about 15%;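 note: plate controls were DMSO for no effect and reference compound for full effect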). The settings on record: S. cerevisiae pHLuorin cytosolic pH, at 10 µM, stronger effect = higher value.
Experiment [13] concerns anti-desmoglein-3 scFv antibody binding to human DSG3. The experiment is described as follows: inhibitors of anti-DSG3 scFv binding to DSG3, pilot screen, biochemical, validation compound set, bead-based, flow cytometry (AID 588368;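 active = binding below the plate cutoff, the plate median minus 3 SD, with a reading above zero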;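 note: signal is the median channel fluorescence of bead-bound GFP antibody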). The note with it: Protein G beads, DSG3-Fc, scFv-GFP binding, at 10 µM, stronger effect = lower value.
The nature of experiment [14]: inhibitors of fungal efflux pumps CDR1, CDR2, MDR1, pilot screen, validation compound set, multiplex, phenotypic (AID 588506;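 active = efflux inhibition above 0.42, the validation set average plus 4 SD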;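 note: Nile Red retained in cells so higher fluorescence means more efflux inhibition; 0 = negative control wells and 1 = enniatin B 25 µM full block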). The settings on record: S. cerevisiae pump-expressing triplex, Nile Red efflux flow cytometry; at 10 µM; stronger effect = higher value; the pumps come from Candida albicans.
For experiment [15], the target named is ATP-binding cassette sub-family B member 6 (Homo sapiens) (UniProt Q9NP58). As to the kind of experiment: ABCB6 transporter inhibitors, pilot screen, K562-ABCB6 cells, flow cytometry, validation set (AID 588550).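 Note: 0% = DMSO wells and 100% = benzethonium chloride 70 µM positive control.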 The settings on record: K562-ABCB6 porphyrin accumulation, 1 h, at 10 µM, stronger effect = higher value.
Experiment [16] in a line: promoters of myeloid differentiation in arrested cells, primary screen, cell-based, GFP/MAC1 double positive, flow cytometry, validation set (AID 588685;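 active = differentiation response of at least 50%, scaled between solvent and reference control, from cells with both markers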;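 note: compound exposure lasts four days before antibody staining and flow analysis; 0% = DMSO wells and 100% = 5 µM fulvestrant positive control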). The note with it: ER-HoxA9 marrow cells, stronger effect = higher value, normalized: vehicle 0, fulvestrant 100.

Results filed as inconclusive are left out. Active and inactive are the calls of the source.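 Rule for the calls, unless noted: active = inhibition above the screen-wide mean plus 3 SD, about 51%; inactive = the rest.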

Chain of Integrin beta-1 (Homo sapiens) + Integrin alpha-4 (Homo sapiens) (P05556 whole entry, looked up): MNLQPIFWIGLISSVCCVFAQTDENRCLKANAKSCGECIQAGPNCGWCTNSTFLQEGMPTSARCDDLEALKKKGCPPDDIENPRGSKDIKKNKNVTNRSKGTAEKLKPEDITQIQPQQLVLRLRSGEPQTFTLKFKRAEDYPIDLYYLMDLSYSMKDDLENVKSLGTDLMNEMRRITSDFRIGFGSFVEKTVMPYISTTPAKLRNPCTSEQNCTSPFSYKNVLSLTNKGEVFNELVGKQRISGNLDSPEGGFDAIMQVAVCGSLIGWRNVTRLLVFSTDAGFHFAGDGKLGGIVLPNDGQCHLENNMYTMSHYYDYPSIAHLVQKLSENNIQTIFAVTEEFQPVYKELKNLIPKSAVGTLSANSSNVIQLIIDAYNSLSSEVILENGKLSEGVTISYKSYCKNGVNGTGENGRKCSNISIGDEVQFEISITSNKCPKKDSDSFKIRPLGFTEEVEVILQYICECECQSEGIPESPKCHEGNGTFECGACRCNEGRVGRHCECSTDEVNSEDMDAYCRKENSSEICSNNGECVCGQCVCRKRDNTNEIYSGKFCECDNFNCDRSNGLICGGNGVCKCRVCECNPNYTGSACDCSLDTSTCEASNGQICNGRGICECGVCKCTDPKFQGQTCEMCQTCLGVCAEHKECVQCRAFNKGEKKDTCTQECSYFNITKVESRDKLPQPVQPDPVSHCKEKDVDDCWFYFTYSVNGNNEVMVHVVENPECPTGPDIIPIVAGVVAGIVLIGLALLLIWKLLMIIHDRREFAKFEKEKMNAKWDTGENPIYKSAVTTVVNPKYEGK
Chain of Integrin beta-1 (Homo sapiens) + Integrin alpha-4 (Homo sapiens) (P13612 whole entry, looked up): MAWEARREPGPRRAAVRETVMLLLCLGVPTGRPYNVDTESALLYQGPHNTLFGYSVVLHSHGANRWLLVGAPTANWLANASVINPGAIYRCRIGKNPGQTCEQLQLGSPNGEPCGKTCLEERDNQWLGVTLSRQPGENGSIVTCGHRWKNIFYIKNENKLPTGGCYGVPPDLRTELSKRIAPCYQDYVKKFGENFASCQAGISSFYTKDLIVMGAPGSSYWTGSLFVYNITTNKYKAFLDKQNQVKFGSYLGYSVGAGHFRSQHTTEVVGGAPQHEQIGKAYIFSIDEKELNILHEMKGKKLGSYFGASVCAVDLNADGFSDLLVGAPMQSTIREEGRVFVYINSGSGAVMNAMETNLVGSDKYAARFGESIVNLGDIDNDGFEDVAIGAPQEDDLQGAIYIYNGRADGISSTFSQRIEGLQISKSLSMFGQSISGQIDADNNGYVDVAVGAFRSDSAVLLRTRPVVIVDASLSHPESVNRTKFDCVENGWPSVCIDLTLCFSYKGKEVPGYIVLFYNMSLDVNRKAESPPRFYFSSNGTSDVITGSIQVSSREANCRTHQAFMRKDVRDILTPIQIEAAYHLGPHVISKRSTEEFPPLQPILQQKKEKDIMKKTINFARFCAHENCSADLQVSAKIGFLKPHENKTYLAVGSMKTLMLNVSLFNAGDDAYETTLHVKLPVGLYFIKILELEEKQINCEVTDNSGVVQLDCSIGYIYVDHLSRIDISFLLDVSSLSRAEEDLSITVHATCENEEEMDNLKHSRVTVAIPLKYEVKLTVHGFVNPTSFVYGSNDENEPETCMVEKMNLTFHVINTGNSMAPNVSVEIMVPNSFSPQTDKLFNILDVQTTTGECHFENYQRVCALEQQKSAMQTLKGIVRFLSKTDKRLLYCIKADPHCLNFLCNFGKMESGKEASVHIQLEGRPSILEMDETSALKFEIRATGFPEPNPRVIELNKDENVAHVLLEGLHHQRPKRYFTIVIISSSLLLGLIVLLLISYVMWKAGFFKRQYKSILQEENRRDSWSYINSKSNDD
Chain of AP-2 complex subunit beta (Homo sapiens) (P63010 whole entry, looked up, the tested form may be a part, one chain of several): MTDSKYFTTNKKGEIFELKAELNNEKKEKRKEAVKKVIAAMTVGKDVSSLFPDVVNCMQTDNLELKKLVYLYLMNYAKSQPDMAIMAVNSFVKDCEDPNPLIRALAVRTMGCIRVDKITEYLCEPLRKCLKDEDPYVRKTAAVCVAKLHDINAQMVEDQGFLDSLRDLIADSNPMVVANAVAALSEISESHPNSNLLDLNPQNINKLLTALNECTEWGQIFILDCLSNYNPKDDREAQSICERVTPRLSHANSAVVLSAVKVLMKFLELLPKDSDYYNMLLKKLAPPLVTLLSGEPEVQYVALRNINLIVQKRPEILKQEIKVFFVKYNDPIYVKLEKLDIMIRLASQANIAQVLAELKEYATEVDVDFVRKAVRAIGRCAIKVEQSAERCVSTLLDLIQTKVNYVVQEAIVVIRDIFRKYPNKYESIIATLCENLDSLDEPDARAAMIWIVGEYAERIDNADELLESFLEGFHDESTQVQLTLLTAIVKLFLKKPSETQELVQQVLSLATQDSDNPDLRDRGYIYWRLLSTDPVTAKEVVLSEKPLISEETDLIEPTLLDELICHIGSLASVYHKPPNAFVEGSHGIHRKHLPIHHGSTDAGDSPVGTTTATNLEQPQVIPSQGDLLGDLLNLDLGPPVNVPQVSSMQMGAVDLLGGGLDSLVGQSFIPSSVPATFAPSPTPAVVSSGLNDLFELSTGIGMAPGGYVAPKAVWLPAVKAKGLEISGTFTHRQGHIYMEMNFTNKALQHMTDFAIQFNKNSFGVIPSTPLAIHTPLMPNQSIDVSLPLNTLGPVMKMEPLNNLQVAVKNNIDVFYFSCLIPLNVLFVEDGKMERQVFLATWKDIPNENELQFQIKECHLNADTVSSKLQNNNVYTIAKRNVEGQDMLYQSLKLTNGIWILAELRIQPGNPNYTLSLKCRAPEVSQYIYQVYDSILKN
Chain of ATP-binding cassette sub-family B member 6 (Homo sapiens) (Q9NP58 whole entry, looked up): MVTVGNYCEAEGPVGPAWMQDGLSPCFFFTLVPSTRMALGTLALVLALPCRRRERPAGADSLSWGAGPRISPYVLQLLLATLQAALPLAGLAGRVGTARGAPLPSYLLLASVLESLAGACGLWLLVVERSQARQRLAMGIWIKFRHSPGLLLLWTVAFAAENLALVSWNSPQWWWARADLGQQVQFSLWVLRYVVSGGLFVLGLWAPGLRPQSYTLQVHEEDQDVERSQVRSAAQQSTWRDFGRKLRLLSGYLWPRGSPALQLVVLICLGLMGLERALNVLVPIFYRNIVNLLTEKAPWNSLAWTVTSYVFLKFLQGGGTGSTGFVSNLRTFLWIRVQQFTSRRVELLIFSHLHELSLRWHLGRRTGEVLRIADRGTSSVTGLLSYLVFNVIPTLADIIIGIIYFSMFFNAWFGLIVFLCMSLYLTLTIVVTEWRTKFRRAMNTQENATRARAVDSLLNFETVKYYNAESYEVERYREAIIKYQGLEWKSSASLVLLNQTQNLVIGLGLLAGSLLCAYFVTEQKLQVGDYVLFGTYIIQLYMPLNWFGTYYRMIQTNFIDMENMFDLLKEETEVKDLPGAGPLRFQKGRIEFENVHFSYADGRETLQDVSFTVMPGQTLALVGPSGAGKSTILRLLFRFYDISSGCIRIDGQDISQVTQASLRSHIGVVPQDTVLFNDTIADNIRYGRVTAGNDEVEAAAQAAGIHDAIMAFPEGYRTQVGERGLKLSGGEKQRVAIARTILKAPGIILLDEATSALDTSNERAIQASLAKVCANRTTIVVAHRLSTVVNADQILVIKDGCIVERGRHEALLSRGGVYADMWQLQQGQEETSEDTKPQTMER
Chain of Beta-2 adrenergic receptor (Homo sapiens) (P07550 whole entry, looked up): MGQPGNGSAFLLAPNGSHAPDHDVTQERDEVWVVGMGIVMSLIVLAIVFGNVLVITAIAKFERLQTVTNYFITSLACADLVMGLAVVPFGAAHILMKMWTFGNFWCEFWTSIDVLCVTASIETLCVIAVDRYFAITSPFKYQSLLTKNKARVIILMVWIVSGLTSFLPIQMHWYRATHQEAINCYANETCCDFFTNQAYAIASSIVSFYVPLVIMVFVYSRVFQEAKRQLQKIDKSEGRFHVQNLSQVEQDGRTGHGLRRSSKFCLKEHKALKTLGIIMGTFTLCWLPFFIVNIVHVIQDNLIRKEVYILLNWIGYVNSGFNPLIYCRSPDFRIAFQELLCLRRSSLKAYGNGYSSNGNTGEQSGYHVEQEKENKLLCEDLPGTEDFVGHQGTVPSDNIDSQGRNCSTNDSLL
Chain of Beta-adrenergic receptor kinase 1 (Homo sapiens) (P25098 whole entry, looked up): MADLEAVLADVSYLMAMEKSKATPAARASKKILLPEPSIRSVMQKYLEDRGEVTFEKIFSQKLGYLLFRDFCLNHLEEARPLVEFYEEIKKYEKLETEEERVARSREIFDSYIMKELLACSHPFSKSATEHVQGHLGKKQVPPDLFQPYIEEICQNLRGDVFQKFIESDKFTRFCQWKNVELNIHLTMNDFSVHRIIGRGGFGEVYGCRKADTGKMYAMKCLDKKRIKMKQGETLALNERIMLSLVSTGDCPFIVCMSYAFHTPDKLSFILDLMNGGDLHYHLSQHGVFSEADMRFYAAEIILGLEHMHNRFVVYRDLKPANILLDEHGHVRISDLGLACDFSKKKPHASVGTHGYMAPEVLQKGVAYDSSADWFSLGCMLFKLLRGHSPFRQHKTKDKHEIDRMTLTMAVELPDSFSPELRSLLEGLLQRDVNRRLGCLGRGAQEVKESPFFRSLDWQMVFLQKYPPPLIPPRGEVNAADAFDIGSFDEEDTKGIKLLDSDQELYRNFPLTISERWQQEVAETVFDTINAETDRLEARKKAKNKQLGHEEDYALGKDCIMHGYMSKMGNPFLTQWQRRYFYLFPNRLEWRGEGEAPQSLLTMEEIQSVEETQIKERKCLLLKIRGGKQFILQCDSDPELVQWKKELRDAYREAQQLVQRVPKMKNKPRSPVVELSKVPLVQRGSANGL

In the case of `COc1ccc(CNC(=O)c2c(O)c3cccc4c3n(c2=O)CCC4)cc1`, in experiment [1], the percent of DMSO control GFP is 104% (inactive). Besides, the GFP response vs DMSO was 105% (inactive) in experiment [2] and 94.4% (inactive) in [4]. Also, in [3], the percent response of DMSO control is 93.9% (inactive). Further, in experiment [5], the GFP response, % of DMSO is 99.4% (inactive). This compound gave a double positive events in experiment [6] of 57.5%. Moreover, the vesicle binding response in [6] was 18.9% (inactive). Also, the inhibition (usually the relative decrease from the control value, in per cent) in [7] is -7.47% (inactive); in [11], 7.55% (inactive); in experiment [15], 5% (inactive). The superoxide response (% of plate) in experiment [8] was 96.7% (inactive). Besides, in experiment [9], the aptamer binding inhibition is 9% (inactive). Moreover, the response was 4.63% (inactive) in experiment [10] and -1.56% (inactive) in [12]. Moreover, the binding (% of control) in [13] is 99.5% (inactive). In addition, the efflux inhibition (fraction of control) in experiment [14] is 0.62 (active). Besides, the differentiation response in [16] was 1.17% (inactive).
As for `O=C(c1cccc2ccccc12)C1CCCN(C(=O)CCN2CCCO2)C1` (stereo not given), the percent of DMSO control GFP in [1] is 104% (inactive). The GFP response vs DMSO in experiment [2] is 98.3% (inactive); in experiment [4] it was 105% (inactive). In [3], the percent response of DMSO control is 109% (inactive). Further, in experiment [5], the GFP response, % of DMSO is 106% (inactive). Also, the double positive events in experiment [6] stood at 62.4%. The vesicle binding response in experiment [6] is 377% (inactive). For the same compound, the inhibition in experiment [7] was 7.85% (inactive); in [11], -0.89% (inactive); in [15], 4% (inactive). For the same compound, the superoxide response (% of plate) in experiment [8] was 90.5% (inactive). In experiment [9], the aptamer binding inhibition was 0% (inactive). Further, the response was -9.24% (inactive) in [10] and 2.67% (inactive) in experiment [12]. For the same compound, in experiment [13], the binding (% of control) is 96.4% (inactive). For the same compound, the efflux inhibition (fraction of control) in [14] was -0.32 (inactive). The differentiation response in [16] was -0.73% (inactive).
For `COc1ccc2[nH]c(=O)c(CN(C(=O)c3ccco3)C(C)C)cc2c1`, the percent of DMSO control GFP in experiment [1] was 91.7% (inactive). In addition, the GFP response vs DMSO in [2] was 148% (active); in [4] it was 83.6% (inactive). Moreover, the percent response of DMSO control in experiment [3] is 103% (inactive). Moreover, the GFP response, % of DMSO in [5] was 92.6% (inactive). In [6], this compound returned a double positive events of 72.1%. The vesicle binding response in experiment [6] was 221% (inactive). Moreover, the values for the inhibition in [7], in experiment [11] and in experiment [15] were 4.52% (inactive), -1.83% (inactive) and 9% (inactive), respectively. Also, the superoxide response (% of plate) in experiment [8] is 108% (inactive). Besides, in experiment [9], the aptamer binding inhibition was 3% (inactive). Moreover, the response was -2.75% (inactive) in experiment [10] and -5.39% (inactive) in experiment [12]. Further, the binding (% of control) in [13] was 101% (inactive). Besides, the efflux inhibition (fraction of control) in [14] is 0.41 (inactive). In experiment [16], the differentiation response is 0% (inactive).
With `CCC(C)NCCOc1ccc(C(C)(C)c2ccccc2)cc1` (stereo not given), the percent of DMSO control GFP in [1] is 107% (inactive). In addition, the GFP response vs DMSO in experiment [2] was 99.3% (inactive); in [4] it was 94% (inactive). In experiment [3], the percent response of DMSO control was 104% (inactive). In experiment [5], the GFP response, % of DMSO was 103% (inactive). The double positive events in experiment [6] is 61.9%. Also, the vesicle binding response in experiment [6] was 181% (inactive). Further, the inhibition in experiment [7] was -5.64% (inactive); in experiment [11] it was -12.2% (inactive); in [15] it was -5% (inactive). For the same compound, the superoxide response (% of plate) in [8] is 97.5% (inactive). Besides, in experiment [9], the aptamer binding inhibition was -5% (inactive). Also, the response in experiment [10] is 17.1% (inactive); in experiment [12], -2.14% (inactive). In addition, the binding (% of control) in experiment [13] is 106% (inactive). Besides, the efflux inhibition (fraction of control) in experiment [14] is -0.01 (inactive). The differentiation response in [16] is 9.04% (inactive).
`CC1(c2ccccc2)CC(C)(C)N2C(=O)C(=O)c3cccc1c32` (stereo not given): the percent of DMSO control GFP in [1] is 108% (inactive). The GFP response vs DMSO in [2] is 97.4% (inactive); in experiment [4], 81.1% (inactive). In addition, the percent response of DMSO control in experiment [3] was 99.6% (inactive). Moreover, the GFP response, % of DMSO in experiment [5] was 95.7% (inactive). This compound registered a double positive events in [6] of 60.1%. In [6], the vesicle binding response was 148% (inactive). For the same compound, the inhibition in experiment [7] is -7.25% (inactive); in [11] it was 0.89% (inactive); in [15], 5% (inactive). In experiment [8], the superoxide response (% of plate) is 109% (inactive). In [9], the aptamer binding inhibition is 4% (inactive). The response in [10] was 20.4% (inactive); in experiment [12], 3.44% (inactive). Besides, the binding (% of control) in experiment [13] was 98.7% (inactive). The efflux inhibition (fraction of control) in experiment [14] is 0.15 (inactive). Besides, the differentiation response in experiment [16] was 0.8% (inactive).
